Laboratory results reported in the supplement of paper PMC6089552.
In all, about 3,200 compounds went through this assay and about 300 (9.4%) showed activity. The sample as a whole holds a higher share of actives than the screen did.

Tested on: A673/TR/shEF
Assay: cell viability (LOESS-normalised, relative to median of negative controls) (log2 ratio); higher = more viable cells (less compound effect), active = hit call of the paper (over 3 MAD below the median)
Conditions: treatment time: 72 h
In short: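 Viability of A673/TR/shEF Ewing sarcoma cells was determined by CellTiter-Glo luminescence. The cells, at 1,500 per well in 384-well plates, were grown with or without doxycycline from 24 h before compound addition to switch on EWS-FLI1 shRNA knockdown, then exposed for three days to library compounds at two or more concentrations or to DMSO controls. Signals were LOESS-corrected plate by plate, normalised to the negative-control median and log2-transformed.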

[1] = 0.25 µM, library screen: screen1, EWS-FLI1 expression: high (no doxycycline)
[2] = 0.25 µM, library screen: screen1, EWS-FLI1 expression: low (doxycycline-induced shRNA knockdown)
[3] = 2.5 µM, library screen: screen1, EWS-FLI1 expression: high (no doxycycline)
[4] = 2.5 µM, library screen: screen1, EWS-FLI1 expression: low (doxycycline-induced shRNA knockdown)
[5] = 0.103 µM, library screen: screen3, EWS-FLI1 expression: high (no doxycycline)
[6] = 0.103 µM, library screen: screen3, EWS-FLI1 expression: low (doxycycline-induced shRNA knockdown)
[7] = 0.308 µM, library screen: screen3, EWS-FLI1 expression: high (no doxycycline)
[8] = 0.308 µM, library screen: screen3, EWS-FLI1 expression: low (doxycycline-induced shRNA knockdown)
[9] = 0.926 µM, library screen: screen3, EWS-FLI1 expression: high (no doxycycline)
[10] = 0.926 µM, library screen: screen3, EWS-FLI1 expression: low (doxycycline-induced shRNA knockdown)
[11] = 2.8 µM, library screen: screen3, EWS-FLI1 expression: high (no doxycycline)
[12] = 2.8 µM, library screen: screen3, EWS-FLI1 expression: low (doxycycline-induced shRNA knockdown)
[13] = 8.3 µM, library screen: screen3, EWS-FLI1 expression: high (no doxycycline)
[14] = 8.3 µM, library screen: screen3, EWS-FLI1 expression: low (doxycycline-induced shRNA knockdown)
[15] = 25 µM, library screen: screen3, EWS-FLI1 expression: high (no doxycycline)
[16] = 25 µM, library screen: screen3, EWS-FLI1 expression: low (doxycycline-induced shRNA knockdown)

Measured: cell viability (log2)

CC(=O)O[C@H]1CC[C@@]2(C)C(CC[C@]3(C)C2C(=O)C=C2C4[C@@H](C)[C@H](C)CC[C@]4(C(=O)O)CC[C@]23C)C1(C)C (stereo partly specified)
inactive: [1] 0.0834 | [2] -0.0467 | [3] 0.137 | [4] -0.0143

Cc1nnc(SCC(=O)N2c3cc(C)c(C)cc3-c3c(ssc3=S)C2(C)C)s1
inactive: [1] 0.0437 | [2] 0.1 | [3] 0.106 | [4] 0.371

COc1cc(CN2CCN(Cc3ccccc3Br)CC2)cc(OC)c1OC
inactive: [1] 0.141 | [2] 0.0128 | [3] 0.124 | [4] -0.0338

COCCCN1C(=O)C(=Cc2sccc2C)SC1=S
inactive: [1] 0.112 | [2] 0.0557 | [3] 0.117 | [4] -0.0013

CC1=C(C(=O)Nc2ccccc2Cl)C(c2ccc(F)cc2)NC(=S)N1 (stereo unspecified)
inactive: [1] 0.0751 | [2] -0.00334 | [3] 0.0684 | [4] -0.0806

CC(=O)CCC(=O)O
inactive: [1] 0.109 | [2] -0.0377 | [3] 0.149 | [4] 0.116

Nc1ccccc1C(=O)CC(N)C(=O)O (stereo unspecified)
inactive: [1] 0.119 | [2] 0.0475 | [3] 0.0296 | [4] 0.178

Clc1ccc(COC(Cn2ccnc2)c2ccc(Cl)cc2Cl)c(Cl)c1 (stereo unspecified)
inactive: [5] 0.0363 | [6] 0.054 | [1] 0.11 | [2] -0.0145 | [7] 0.0264 | [8] 0.0988 | [9] 0.0504 | [10] 0.0737 | [3] 0.143 | [4] 0.0636 | [11] 0.00663 | [12] 0.0754 | [13] -0.0261 | [14] 0.0596 | [15] -0.0834 | [16] 0.0583

Clc1ccc(COC(Cn2ccnc2)c2ccc(Cl)cc2Cl)cc1 (stereo unspecified)
inactive: [5] -0.00584 | [6] 0.0214 | [1] 0.00613 | [2] -0.0476 | [7] 0.00202 | [8] -0.00564 | [9] 0.0175 | [10] 0.0368 | [3] 0.0561 | [4] 0.0348 | [11] -0.113 | [12] 0.0131 | [13] -0.0802 | [14] 0.0353 | [16] -0.0458
active: [15] -0.429

Clc1ccc(CSC(Cn2ccnc2)c2ccc(Cl)cc2Cl)cc1 (stereo unspecified)
inactive: [1] 0.0547 | [2] -0.0713 | [3] 0.0724 | [4] -0.143

CSCCC(NC=O)C(=O)NC(CC(C)C)C(=O)NC(Cc1ccccc1)C(=O)O (stereo unspecified)
inactive: [1] 0.0125 | [2] 0.0891 | [3] 0.0974 | [4] 0.0808

Cn1cncc1[C@@](N)(c1ccc(Cl)cc1)c1ccc2c(c1)c(-c1cccc(Cl)c1)cc(=O)n2C
inactive: [5] -0.139 | [6] -0.0373 | [8] -0.0603 | [10] -0.0604
active: [7] -0.29 | [9] -0.324 | [11] -0.403 | [12] -0.128 | [13] -0.472 | [14] -0.135 | [15] -0.511 | [16] -0.303

COc1ccccc1C1NC(=S)NC(C)=C1C(=O)Nc1cccc(Cl)c1 (stereo unspecified)
inactive: [1] 0.0961 | [2] 0.101 | [3] 0.0795 | [4] 0.0861

O=C(O)C(O)C(O)(Cc1ccc(O)cc1)C(=O)O (stereo unspecified)
inactive: [1] 0.147 | [2] 0.0709 | [3] 0.147 | [4] 0.089

C[C@@H]1CC[C@@]2(OC1)O[C@H]1C[C@H]3[C@@H]4CC[C@H]5C[C@@H](O)CC[C@]5(C)[C@H]4C[C@@H](O)[C@]3(C)[C@H]1[C@@H]2C
inactive: [1] 0.0822 | [2] 0.0668 | [3] 0.111 | [4] 0.136

COc1ccccc1C=CC(=O)O
inactive: [1] 0.0113 | [2] -0.0457 | [3] 0.102 | [4] 0.0515

CN(C)c1ccc(C(=C2C=CC(=[N+](C)C)C=C2)c2ccc(N(C)C)cc2)cc1
inactive: [5] 0.0956 | [6] -0.0594 | [1] 0.105 | [2] 0.00922 | [7] 0.0542 | [8] 0.0588 | [9] 0.098 | [10] 0.0226 | [3] 0.0691 | [4] 0.106
active: [11] -0.295 | [12] -0.547 | [13] -2.54 | [14] -1.19 | [15] -4.26 | [16] -1.87

O=C1C=CC(=C(c2ccc(O)cc2)c2ccc(O)cc2)C=C1
inactive: [1] 0.083 | [2] 0.0465 | [3] 0.0975 | [4] 0.0767
